Among the data in the supplement of paper PMC4709259 are mean cell size values, retold here.

Counter-ions that a name gives are not always drawn. ± gives the standard deviation.

In the assay the test system is Jurkat. Briefly: mean cell size (FSC-A) relative to DMSO control (fraction of control); higher = larger cells. The following applies: 48 h. In a few lines: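 Jurkat cells at 600 cells/µl were incubated for 1 h and then treated for 48h with the Enzo Screen-Well FDA Approved Drug Library v2.0 at 25µM, with DMSO at 0.9% (v/v) final. Compounds that reduced counts below 20% of controls were retested in 10-fold dilutions down to 25nM. Cell count and mean cell size, taken as forward scatter area, were measured by flow cytometry relative to solvent-only controls. Each plate carried 6-12 controls, and values are means of 3 biological replicates.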
With `O=c1[nH]c(=O)n([C@H]2C[C@H](O)[C@@H](CO)O2)cc1I` [Idoxuridine] (concentration: 25 µM), the mean cell size was 1.05 ± 0.019.
`CC12CC3CC(C)(C1)CC(N)(C3)C2` [Memantine·HCl] (concentration: 25 µM) came in with a mean cell size of 1 ± 0.061.
The value for `CC1=C(CC(=O)O)c2cc(F)ccc2/C1=C\c1ccc([S+](C)[O-])cc1` (centres undefined) [Sulindac] (concentration: 25 µM) was 0.988 ± 0.019.
Turning to `CC(c1cc2ccccc2s1)N(O)C(N)=O` (centres undefined) [Zileuton] (concentration: 25 µM), the mean cell size stood at 1 ± 0.038.
For `CC1(C)O[C@@H]2C[C@H]3[C@@H]4CCC5=CC(=O)CC[C@]5(C)[C@@]4(F)[C@@H](O)C[C@]3(C)[C@]2(C(=O)CCl)O1` [Halcinonide] (concentration: 25 µM), the mean cell size amounted to 0.914 ± 0.03.
For the molecule `CO[C@@]1(NC(=O)Cc2cccs2)C(=O)N2C(C(=O)O)=C(COC(N)=O)CS[C@@H]21` [Cefoxitin·Na] (concentration: 25 µM), the mean cell size was 0.939 ± 0.031.
Then `CC(C(=O)O)c1cccc(Oc2ccccc2)c1` (centres undefined) [Fenoprofen Calcium] (concentration: 25 µM), with 0.901 ± 0.05; and `CC[C@@H]([C@H](C)O)n1ncn(-c2ccc(N3CCN(c4ccc(OC[C@@H]5CO[C@@](Cn6cncn6)(c6ccc(F)cc6F)C5)cc4)CC3)cc2)c1=O` [Posaconazole] (concentration: 25 µM), with 1.02 ± 0.032; and `COC(=O)C1=C(C)NC(C)=C(C(=O)OCCN(C)Cc2ccccc2)C1c1cccc([N+](=O)[O-])c1` (centres undefined) [Nicardipine·HCl] (concentration: 25 µM), with 1.01 ± 0.071.
